According to PubChem BioAssay AID2289 (National Center for Advancing Translational Sciences (NCATS), 2010):
Hit rate of the full screen: of about 340,000 compounds, about 3,300 (0.97%) were called active. Another 9% or so got no clear call; they are omitted. Calls come from the whole dose curve; as a rule, active = well fitted inhibition curve with a large enough effect; inconclusive = small, poorly fitted or top-dose-only effect, or effect the other way; inactive = flat fitted curve, though single readings scatter. The list shows a part of the results.

Test: qHTS Assay for Modulators of miRNAs and/or Inhibitors of miR-21; note: nearly all actives have a fitted effect of over 55% in size
Conditions: HeLa miR-21-FLuc reporter, luciferase luminescence, 48 h; actives lower the signal
Source text: MLSCN Grant: 1 R21 NS059478-01 Assay Provider: Qihong Huang, The Wistar Institute NCGC Assay Overview: MicroRNAs (miRNAs) are endogenously encoded small (~20-25 nucleotides), nonprotein-coding RNAs that are involved in post-transcriptional repression of target messenger RNAs (mRNAs) (Le and Hannon, 2004). Estimated to be involved in the regulation of 30% of all protein-coding mRNAs (Filipowicz et al., 2008), miRNAs play a significant role in many biological processes including cellular differentiation and tissue development (Ghildiyal and Zamore, 2009).
NCGC Assay Protocol Summary: Reagents: HeLa cells stably expressing firefly luciferase (FLuc) under the control of a CMV promoter (upstream) and a miR-21 binding sequence directly downstream of the gene. These cells endogenously express miR-21. Control compounds used were compound C3 (provided by collaborator), N6-phenyladenosine (MP Biomedicals, 0215379625), and DMSO. Assay Summary: 6uL of HeLa miR-21-FLuc cells in assay buffer (DMEM, Invitrogen #21063-029; 10% FBS, HyClone #SH30071.03) were dispensed at 2000cells/well (3.3 x 10^5 cells/mL) into Greiner solid-white TC-treated 1536-well plates using a Multidrop Combi (Thermo Fisher Scientific). Plates were incubated for one hour at 37 degree Celsius, 95% humidity, 5% CO2. These assay plates were then treated with 23nL of compound or DMSO using a Kalypsys pin tool, which allows for delivery of a 24-point titration of each compound to the assay plate, with a final compound concentration ranging from approximately 40uM to 5pM. Assay plates were then incubated for 48 hours. After incubation, plates were allowed to come to RT for one hour prior to delivery of 3uL of 3X luciferase detection reagent. After a 15 minute incubation to allow for cell lysis, luciferase activity was measured using a ViewLux CCD imager (PerkinElmer), with an average exposure time of 2-12 seconds. Keywords: NIH Roadmap, MLPCN, MLSMR, qHTS, miR-21, microRNA, firefly luciferase, FLuc.
Potency is the fitted concentration of half-maximal effect.

Potency, active:
Cc1cc(C)c2c(N)c(C(=O)N/N=C/c3cccs3)sc2n1 1.47 µM, C/C(=N\NC(=O)COc1ccccc1F)c1cc2ccccc2o1 8.26 µM, COc1cc(NC(=O)c2cc(-c3cccc(OC)c3)n[nH]2)cc(OC)c1 3.29 µM, Cc1ccc(Nc2ncnc(-n3cccc3)n2)cc1Cl 2.33 µM, CNC(=O)c1ccc2nc(CCc3ccccc3)oc2c1 5.85 µM, Nn1c(COc2ccc(Cl)cc2)nc2ccccc2c1=O 7.36 µM, CCOc1ccc2nc(SCC(=O)c3cccs3)sc2c1 4.14 µM, CCCCN1CCc2c([nH]c3ccc(C)cc23)C1=O 0.826 µM, COc1ccc(N/C=C/C(=O)c2ccc(Cl)cc2)cc1 1.04 µM, O=C1/C(=C\c2ccc(O)c(O)c2)N=C2CCCCCN12 14.7 µM, CCOC(=O)c1sc2nc3c(cc2c1N)COC(C)(C)C3 1.17 µM, O=C(O)c1cc(N/N=C/c2c(O)ccc3ccccc23)ccc1Cl 2.07 µM, CN(C(=O)c1cccc(COc2ccc(Cl)cc2Cl)c1)c1ccccc1 2.61 µM, C=CCNC(=S)NNC(=O)COc1ccc2cc(Br)ccc2c1 7.36 µM, Cc1ccc(-c2nc(C#N)c(NCc3ccco3)o2)cc1 4.14 µM, Cc1ccc(-c2nnc(NC(=O)c3ccco3)s2)cc1 1.47 µM, O=[N+]([O-])c1ccccc1OCCCn1cnc2ccccc21 2.93 µM, CCS(=O)(=O)N1Cc2ccccc2CC1C(=O)Nc1nccs1 (stereo not drawn) 14.7 µM, Cc1cccc(-n2cnc3cc(C(=O)N4CCCCC4)ccc32)c1 9.27 µM, CSCc1ccc(C(=O)Nc2ccc(C(N)=O)cc2)cc1 1.65 µM, CCOc1cccc2c1OC1(CCCCC1)N1N=C(c3cccnc3)CC21 (stereo not drawn) 16.5 µM, C(=N\Nc1cc(N2CCCCC2)ncn1)/c1ccco1 2.93 µM, COCCNc1oc(-c2ccc(Cl)cc2)nc1C#N 9.27 µM, Nc1nc(CSC(=S)N2CCOCC2)nc(Nc2ccccc2)n1 3.69 µM, Cc1ccc(-n2c(C)c(C)c3c(NCCCO)ncnc32)cc1 7.36 µM, Nc1ccc(O)c2c(=O)cc(-c3ccccc3Cl)oc12 3.29 µM, CN(C)CCCNc1cc(C(C)(C)C)nc2c(-c3ccccc3)cnn12 2.93 µM, CCC(=O)Nc1ccc2c(c1)ncn2-c1ccc(OC)cc1 16.5 µM, O=C(Nc1ccc(-c2nc3ncccc3o2)cc1)c1ccco1 1.85 µM, Cc1csc2ncc(C(=O)NCCc3ccccc3)c(=O)n12 16.5 µM, O=[N+]([O-])c1ccc(/C=N/N2CCCCC2)cc1 5.21 µM, O=C(COc1ccccc1[N+](=O)[O-])Nc1ccc2c(c1)OCO2 3.29 µM, O=C1/C(=C\Nc2ccc(Cl)cc2)CCN1c1ncccn1 1.31 µM, Cc1ccc(-c2cc(C(=O)O)n(Cc3ccccc3)n2)cc1 14.7 µM, Cc1nc(SCc2ccccc2)nc2c1CCC2 5.85 µM, NS(=O)(=O)c1ccc(N/N=C/C=C/c2ccccc2[N+](=O)[O-])cc1 3.29 µM, COc1cc(/C=C/c2nc3ccccc3s2)cc(OC)c1O 13.1 µM, Cc1ccc(-c2nc3cnccn3c2Nc2ccccc2)o1 16.5 µM, COc1ccc(NC(=S)Nc2cc(C)ccn2)c(OC)c1 1.65 µM, Cc1ccc(-n2nc3cc(C)c(NC(=S)NC(=O)/C=C/c4ccco4)cc3n2)cc1 3.69 µM, COc1ccc(-c2cc(CS(=O)(=O)c3ccccc3)on2)cc1 4.65 µM, O=C(CSc1ncccc1-c1nc2ccccc2[nH]1)N1CCc2ccccc21 5.21 µM, N/C(=N\OC(=O)CSc1ccccc1)c1ccncc1 14.7 µM, COc1ccc2nc(NC(=O)c3cccnc3SC)sc2c1 2.93 µM, Cc1ccc(-n2c(C)c(C)c3c(NCCO)ncnc32)cc1 13.1 µM, COc1ccc(-c2nn(-c3ccccc3)cc2N)cc1 3.69 µM, COc1ccccc1N1CCN(/N=C/c2cccc(Cl)c2)CC1 6.56 µM, Cc1ccc(NC(=O)C(=O)c2ccc(C)cc2)cc1 2.93 µM, Cc1cccc2nc(CSc3ccc(Cl)cc3)cn12 4.14 µM, Cc1nccc(-c2cc(-c3ccc(Cl)cc3Cl)no2)n1 2.33 µM, CCn1c(C)nc2cc(C(=O)NNC(=S)Nc3ccccc3OC)ccc21 14.7 µM, CCOC(=O)/C(C#N)=C/c1ccc(-c2ccccc2)o1 18.5 µM, Fc1ccc(-c2nc(-c3cnccn3)no2)c(Cl)c1 0.464 µM, C=CCNc1nc(Nc2ccccc2F)nc(OCC)n1 5.85 µM, C=CCn1c(SCC(=O)Nc2ccc(-c3nc4ccc(C)cc4s3)cc2)nnc1-c1ccncc1 8.26 µM, CC(C)(C)C(=O)c1cnc(Nc2ccccc2)s1 2.33 µM, Clc1ccc(OCc2cn3cccnc3n2)c2ncccc12 14.7 µM, C/C(=N\Nc1nc(-c2ccccc2)cs1)c1cccs1 8.26 µM, Cc1ccc(OCC(=O)O/N=C(\N)c2ccccn2)cc1 3.29 µM, CCc1ccc(-n2nnc(-c3nc(-c4cccs4)no3)c2N)cc1 1.17 µM, COc1ccc2c(c1)CC/C(=C\c1ccc(C)o1)C2=O 2.93 µM, O=C(Nc1ccc2c(c1)CCC2)c1ccc(Br)s1 0.261 µM, COc1ccc(-c2c(C)c3ccc(O)cc3oc2=O)cc1 9.27 µM, Cc1ccc(OC(=O)c2cccc(S(=O)(=O)N(C)C)c2)c(-n2nc3ccccc3n2)c1 5.85 µM, Fc1cc(Br)ccc1COc1ccc(-c2nnco2)cc1 7.36 µM, O=C(Nc1ccccc1F)c1ccc2ncsc2c1 9.27 µM, COc1cc2c(cc1NC(=O)c1ccccc1F)CCCC2 7.36 µM, CCOC(=O)c1c(C)[nH]c(N=Nc2cccc(OC)c2)c1C 0.927 µM, O=C(Nc1ccc(Br)cn1)c1cccc(-c2cc3ccccc3oc2=O)c1 3.69 µM, CCC(CC)C(=O)Nc1nnc(S(=O)(=O)N2c3ccccc3CC2C)s1 (stereo not drawn) 2.61 µM, CCc1cc2c(=O)n(-c3ccccc3)cnc2s1 13.1 µM, Cc1ccc(/C(N)=N/OC(=O)COc2ccccc2Cl)cc1 10.4 µM, COc1ccc(OCC(=O)Nc2cc(-c3nc4ccccc4s3)ccc2C)cc1 4.65 µM, O=C(CNC(=O)c1ccc(F)cc1)c1ccc(Cl)cc1 3.69 µM, O=C(NC1CCCCC1)c1cc(-c2cccs2)on1 2.93 µM, Cc1ccc2cc(/C=N/Nc3ccc(C(=O)O)cc3)c(Cl)nc2c1 2.07 µM, C=CCNC(=O)c1cc(-c2ccccc2O)on1 16.5 µM, O=C(NCCc1cccs1)c1ccc(Cl)c(Cl)c1 2.07 µM, CCN(CC)c1ccc(-c2nc3cnccc3n2C)cc1 3.69 µM, O=C(O)c1ccc(N/N=C/C=C/c2ccccc2[N+](=O)[O-])cc1 4.65 µM, Fc1ccccc1Nc1nc2ccccc2n2nnnc12 16.5 µM, O=C(/C=C/c1cccc2ccccc12)N1CCOCC1 6.56 µM, CCCc1ccc(OCc2ccc(C(=O)OC)o2)c(OC)c1 7.36 µM, CNc1nc(-c2ccc3c(c2)CCN3C(=O)c2ccccc2C)cs1 4.65 µM, CC1CCc2c(sc(/N=C/N(C)C)c2C#N)C1 (stereo not drawn) 7.36 µM, O=C(NC(=S)Nc1cnc2ccccc2c1)c1ccccc1 0.585 µM, O=C(/C=C/c1ccccc1)NCCC1=CCCCC1 5.85 µM, COc1ccc(C2=NN(c3ccc(C(=O)O)cc3)C(c3ccc(OC)c(OC)c3)C2)cc1 (stereo not drawn) 18.5 µM, C#CCNC(=O)/C=C/c1ccc(OC)cc1 13.1 µM, COc1cccc(C(=O)/C=C/Nc2ccc(S(=O)(=O)Nc3cnc4ccccc4n3)cc2)c1 7.36 µM, CCn1c(C)cc(C=C2C(=O)c3ccccc3C2=O)c1C 13.1 µM, COc1ccc2oc(C(=O)NC(C)(C)C)c(C)c2c1 3.69 µM, Cc1ccc2nc(-c3ccc(C)c(NC(=O)CSc4ccc(Cl)cc4)c3)oc2c1 2.07 µM, CCn1c(NCc2ccc3c(c2)OCO3)nc2ccccc21 16.5 µM, CCOC(=O)CSc1nc(N)c(C#N)cc1C#N 8.26 µM, Cc1c(Br)c(C(=O)N2CCc3ccccc32)nn1C 5.21 µM, CCOC(=O)c1csc(-c2sccc2Br)n1 0.521 µM, NS(=O)(=O)c1ccc2nc(NC(=O)Nc3ccccc3F)sc2c1 0.329 µM, c1cn2c(NC3CCCC3)c(-c3ccc(N4CCOCC4)cc3)nc2cn1 6.56 µM, CC(=O)N1c2ccccc2Oc2cc3ccccc3cc21 9.27 µM, COc1ccc2c(c1)Cc1sc(NC(C)=O)nc1-2 0.631 µM, COc1ccccc1Nc1nc(N)nc(CSC(=S)N2CCOCC2)n1 16.5 µM, C1=Nc2ccccc2CN1c1ccccc1 5.85 µM
